KKLEB tox: counter-screen for CF NF-kB inhibitors: cytotoxicity | KKLEB CF airway cells viability, ATPlite luminescence, overnight; hits give low values; cells stimulated with P. aeruginosa culture filtrate | activity change (cytotoxicity), % at 5 µM | AID 602141 | 360,000 tested, 0.36% active;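 active = corrected activity change at or below -50% at 5 µM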
TROY NFkB inh: inhibitors of TROY-dependent NF-kB signaling. inhibition, % at 10 µM. Q293 LMP1-TROYcd NF-kB luciferase reporter, 4 h. AID 1347056. 360,000 tested, 0.98% active;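 active = compounds whose plate-normalised and pattern-corrected inhibition of the luciferase reporter signal at the single screening dose is 50% or more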
TWEAK-Fn14 inh: TWEAK-Fn14 signaling inhibition. TWEAK-stimulated Fn14 reporter cells, luciferase luminescence, 8 h. inhibition, % at 10 µM. 360,000 tested, 2% active. AID 1159606; in the data active = inhibition above about 50%
Peg3 promoter: reduces Peg3 promoter-driven luciferase expression in HeLa | HeLa PEG-Prom luciferase reporter, luminescence, overnight | 360,000 tested, 1.7% active | AID 588405 | inhibition, % at 20 µM;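 active = inhibition of at least 50% at 20 µM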
CF NFkB inh: cystic fibrosis NF-kB activation inhibition. KKLEB NF-kB-GFP reporter, PAF-induced, GFP fluorescence overnight. inhibition, % at 5 µM. 360,000 tested, 0.86% active. AID 588850;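 active = at least 50% inhibition at 5 µM, scaled per plate between neutral and stimulator controls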;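 also: PAF is a Pseudomonas aeruginosa culture filtrate used as stimulus; plate controls were PAF-stimulated DMSO wells for no effect and unstimulated DMSO wells for full effect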
HIF-2a inh: HIF-2a inhibition. 786-0 RCC cells HIF-2a reporter, luciferase luminescence, overnight. inhibition, % at 18.8 µM. 360,000 tested, 0.72% active. AID 624352;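 active = inhibition of the luminescence signal of 40% or more relative to plate controls, in a single-dose primary screen at 18.75 µM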
Starred values were filed as active, the others as inactive; i = inactive; . = not tested or not shown. Compounds with a hit are over-represented: about 4% of the library has one in this group of screens.

SMILES	KKLEB tox	TROY NFkB inh	TWEAK-Fn14 inh	Peg3 promoter	CF NFkB inh	HIF-2a inh
COc1cc(OC)c2ccc(=O)oc2c1C(CCN1CCCC(C)C1)c1ccc(N(C)C)cc1 (centres undefined)	0	-7	-6	-12	14	-6
CCn1c(CNC(=O)c2cccnc2)cc2ccccc21	5	10	4	74*	-1	18
COc1ccc(/C=N/Nc2ncnc3sc4c(c23)CCCC4)cc1OC	1	82*	90*	-136	14	-37
CN1CCN(C(=O)CCCN2C(=O)/C(=C/c3ccccc3)SC2=S)CC1	-6	-15	-13	25	11	28
CC1(C)CC(=O)C/C(=N/Nc2nc3ccccc3s2)C1	2	63*	69*	-23	2	-25
NCCNc1ccc([N+](=O)[O-])c(Sc2nc3ccccc3[nH]2)c1	8	-3	-1	22	6	27
Cc1ccc(C(=O)NCCN2C3=NC[C@H](Cc4ccc(O)cc4)N3C[C@H]2Cc2ccc(O)cc2)cc1Br	-1	5	-2	-4	11	11
Cc1csc(NC(=O)CSc2nnc(-c3ccco3)n2C)n1	-1	81*	86*	-21	3	7
O=C(Nc1cccc([N+](=O)[O-])c1)c1ccc([N+](=O)[O-])o1	-9	1	22	42	70*	21
CCOC(=O)c1c(C)[nH]c(C(=O)N/N=C/c2cc([N+](=O)[O-])ccc2O)c1C	-8	77*	77*	24	-7	-58
O=C(O)c1ccc(N/N=C/c2ccc(-c3ccccc3)cc2)cc1	8	-45	9	-272	-1	-312
CCOc1ccccc1CNC(=O)C1CCCN(c2nnc(C)c3c(C)n(-c4ccccc4)nc23)C1 (centres undefined)	3	31	11	55*	0	11
CC(=O)Nc1cccc(-c2ccnc3c2CC(C(=O)Nc2ccccc2)O3)c1 (centres undefined)	2	1	-6	12	-24	18
CC[C@]12c3[nH]c4ccccc4c3CCN1C(=O)C(CC(=O)NCc1cccc(C(F)(F)F)c1)C[C@@H]2C(=O)N1CCN(C(=O)C2CC2)CC1 (some centres undefined)	1	-7	11	1	6	-2
Cc1ccccc1OCCNc1cc(N2CC(C)NC(C)C2)ccc1[N+](=O)[O-] (centres undefined)	-2	-20	-31	81*	16	-16
CCCCCCCCN1C(=O)[C@H](CC(=O)NCc2cccc(C(F)(F)F)c2)C[C@@]2(C(=O)OCC)CCCC=C12	.	17	16	.	.	0
Cc1cc(C)cc(NC(=O)CCc2nc3sc4c(c3c(=O)[nH]2)CCCC4)c1	-5	-4	16	84*	-2	4
CC(C)(C)c1ccc(-c2noc(CNC(=O)c3ccco3)n2)cc1	-4	-3	6	-67	-3	-104
Cc1ccc2c(c1)N(C(=O)CCC(=O)NC1CCCCCC1)CCO2	-6	7	-9	18	8	3
O=C(COC(=O)c1ccc2ccccc2n1)Nc1cccc(S(=O)(=O)NC2=NCCCCC2)c1	2	3	-1	12	8	8
Cc1cc2ccccc2n2c(SCC(=O)Nc3ccc(S(=O)(=O)N4CCCCC4)cc3)nnc12	-7	5	0	11	-9	5
COc1cccc(/C=C2\SC(=S)N(CCCC(=O)Nc3cc(C)on3)C2=O)c1	-3	2	-36	27	7	34
O=[N+]([O-])c1ccccc1/C=C/C=N/Nc1nc(N2CCCCC2)nc(N2CCCCC2)n1	9	4	14	18	-6	1
COc1ccc(NS(=O)(=O)c2cccc(NC(=O)c3ccc(S(=O)(=O)N4CCCCCC4)cc3)c2)cc1	6	45	70*	40	-5	14
COC(=O)c1ccccc1-c1c2ccc(=N)cc-2oc2cc(N)ccc12	-22	17	53*	18	i	6
SMILES	KKLEB tox	TROY NFkB inh	TWEAK-Fn14 inh	Peg3 promoter	CF NFkB inh	HIF-2a inh
O=C(O)CCC(=O)N1CCN(S(=O)(=O)c2ccc3ccccc3c2)CC1	3	20	41	13	-3	7
CC(=O)c1cccc(NC(=O)CSc2nc3ccccc3c(=O)n2CCCN2CCOCC2)c1	-4	-6	-10	-15	-12	5
C[C@H]1CN(c2ccccc2)C(=O)[C@@H]1CC(=O)Nc1ccc(Br)cc1	5	-10	19	-8	-10	-7
COc1cccc(COC(=O)CCNC(=O)c2ccc(Cl)cc2)c1OC	1	-9	-20	0	27	14
O=C(Nc1ccccc1)OCC1COC(c2ccccc2)(c2ccccc2)O1 (centres undefined)	-4	18	5	4	3	3
O=C(/C=C/c1ccc(O)cc1)c1ccccc1	-10	-46	3	-210	20	-34
Nc1nc(Nc2ccccc2)nc(NC2CCCCC2)c1[N+](=O)[O-]	6	74*	32	41	21	-20
COc1ccc(/C=N/n2c(C)nc3ccccc3c2=O)cc1	16	-37	37	-110	-10	-94
CCc1ccn2cc(-c3cc(-c4ccccc4)no3)nc2c1	-52*	87*	106*	73*	-27	64*
Cc1ccc([C@H]2C[C@H](O)[C@@H](n3cc(-c4ccc(F)cc4)nn3)CN2CC2CCCCC2)cc1	10	-14	-12	12	-15	-2
N#Cc1cnn2c1nc(N1CCCCC1)c1ccccc12	-40	28	20	51*	43	25
O=C(Nc1ccn(CCCNCc2ccc3c(c2)OCO3)c(=O)n1)OCc1ccccc1	-4	6	-17	-18	-9	11
O=C(Nc1cccc(S(=O)(=O)c2cccc(NC(=O)c3ccco3)c2)c1)c1ccco1	-3	42	59*	36	-12	21
CC1(C(=O)NS(=O)(=O)c2ccccc2)CCN1C(=O)Cc1cccs1 (centres undefined)	-1	3	7	6	26	6
Cc1c(-c2ccccc2)c(=O)oc2cc(O)ccc12	6	-22	-33	-26	-3	-27
COc1ccc(CCNc2oc(COc3ccccc3Cl)nc2C#N)cc1OC	-17	52*	43	35	10	-3
COc1ccc(N2CCCC2)c(NC(=O)c2ccc([N+](=O)[O-])o2)c1	-26	4	-10	53*	-1	-16
Oc1ccc(C[C@H]2CNCCN2CCCCC2CCCCC2)cc1	-31	-3	-7	106*	18	-3
COc1ccc(-c2nnc(SCC(=O)Nc3sc4c(c3C#N)CCCC4)n2-c2ccccc2)cc1	-73*	2	-53	53*	63*	12
